Among the data in PubChem BioAssay (NCATS) are Potency, outcome and max response values, retold here.

Test [1] concerns Zika virus NS2B-NS3 protease (linked construct). The test can be described thus: Primary screen NINDS Rhodamine qHTS for Zika virus inhibitors (AID 1347160). Further: nearly all actives have a fitted effect of over 55% in size. An outline of the steps:
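Kinetic fluorescence (Ex 480 nm, Em 540 nm) over 15 min with 1.5 microM Rhodamine110 peptide and 25 nM linked protease.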

In test [2] the target is Calcium and integrin-binding protein 1 (Homo sapiens) (UniProt Q99828). The test can be described thus: Primary qHTS for Identification of Calcium Integrin Binding Protein 1 (CIB1) Competitor (AID 1508620).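 Further: GST tagged CIB1 binding a fluorescein labelled alphaIIb integrin peptide tracer; top concentration of the series differs between compounds; on the % scale 0 is the no-effect control and ±100 the full control effect.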 An outline of the steps:
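Fluorescence polarization competition: GST-tagged CIB1 (1 uM final) preincubated with compound 15 min at room temperature, then FITC-labelled alphaIIb peptide (100 nM final) added. After 15 min at room temperature, polarization read at Ex 480/Em 540.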

For test [3], the target named is Glutathione peroxidase 1 (Homo sapiens) (UniProt P07203). The test can be described thus: Primary qHTS Assay for Inhibitors of Recombinant Selenoprotein Glutathione Peroxidase 1 (GPX1) (AID 1845191). Further: nearly all actives have a fitted effect of over 65% in size. The procedure, abridged:
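GR-coupled assay: compounds preincubated 30 min at room temperature with GPX1, then reaction started with CHP; final 10 nM GPX1, 1 mM GSH, 0.5 mM CHP, 0.5 mM NADPH, 100 nM GR, 0.01% BSA, pH 7.5 Tris buffer. NADPH fluorescence (340/450 nm) read at 0 and 15 min.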

The target in test [4] is Phospholipid hydroperoxide glutathione peroxidase GPX4 (Homo sapiens) (UniProt P36969). The test can be described thus: Primary qHTS Assay for Inhibitors of Recombinant Selenoprotein Glutathione Peroxidase 4 (GPX4) (AID 1845192). Further: on the % scale 0 is the no-effect control and ±100 the full control effect; nearly all actives have a fitted effect of over 65% in size. The procedure, abridged:
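GR-coupled assay: recombinant GPX4 preincubated 30 min with compound at room temperature; final 200 nM GPX4, 1 mM GSH, 0.5 mM cumene hydroperoxide, 0.5 mM NADPH, 100 nM GR, 0.01% BSA, pH 7.5 Tris. NADPH fluorescence (340/450 nm) read at 0 and 15 min.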

Test [5] concerns the target Luciferin 4-monooxygenase (Photinus pyralis) (UniProt P08659). The test can be described thus: Primary firefly luciferase (FLuc) qHTS assay for identification of artifact compounds. (AID 1845220). Further: nearly all actives have a fitted effect of over 60% in size. The note with it: outcome: dose series up to 54.1 µM unless noted. An outline of the steps:
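Titrated compounds were incubated 15 min at RT, protected from light, with luciferin and ATP at 10 uM; reaction started with 10 nM FLuc, luminescence imaged at 5 min, and concentration-response fitted by Hill equation.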

Test [6] can be described thus: Primary fluorescence-based thiol-reactive (MSTI) qHTS assay for identification of artifact compounds. (AID 1845221).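 Further: thiol-reactive compounds lower the probe fluorescence signal; nearly all actives have a fitted effect of over 65% in size.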 The procedure, abridged:
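Thiol-reactive compounds detected by quenching of 4 uM MSTI fluorescence (525/598 nm) after 1 h room-temperature dark incubation in PBS pH 7.4, 2% DMSO. qHTS titration; percent inhibition Hill-fitted against Acetyl-MSTI/MSTI controls.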

Test [7] concerns Nanoluciferase (engineered Oplophorus gracilirostris luciferase). Briefly: Primary Nanoluciferase (NLuc) qHTS assay for identification of artifact compounds. (AID 1845222).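 Further: NLuc secreted into diluted conditioned medium of S16 cells; 0% = DMSO and -100% = no enzyme.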 The procedure, abridged: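 qHTS format, against NLuc in S16 cell-conditioned medium. Nano-Glo substrate 1:100 was added after 15 min at room temperature. Luminescence was taken after a further 5 min.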
Test [8] in a line: Primary redox qHTS assay for identification of artifact compounds. (AID 1845223).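 Further: 0% = DMSO and 100% = reference compound.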 An outline of the steps:
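Amplex Red (25 uM) and HRP (250 mU/mL) in HBSS, with compounds for 15 min, then 250 uM DTT for 30 min, room temperature, dark. Fluorescence 525/598 nm read; normalized to DMSO and 10 uM DA3003; Hill fit.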

A further test has as its system NIH3T3. Briefly: Cytotoxic Profiling of Annotated Libraries Using Quantitative High-Throughput Screening (AID 1296008). Further: nearly all actives have a fitted effect of over 60% in size. On max response: on the % scale 0 is the no-effect control and ±100 the full control effect. The note with it: Five cell lines viability, CellTiter-Glo ATP luminescence, 48-72 h; max response: active compounds read low. An outline of the steps:
(§1)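 Cells exposed to compounds for 48 or 72 hr at 37 degrees Celsius. Viability read as ATP-coupled luminescence with CellTiter-Glo after 10 min at room temperature.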

The subject of a further test is C33A. The test can be described thus: Primary qHTS to identify gynecologic anti-cancer compounds using libraries of approved drugs and bioactive compounds (AID 1345084). Further: nearly all actives have a fitted effect of over 55% in size. Further: potency means the concentration at half of the fitted maximal effect. The note with it: Gynecologic cancer cell panel viability, ATPlite luminescence, 48 h; series mostly up to 57.5 µM. The procedure, abridged:
(§2)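 Five-point cytotoxicity, 48 h drug exposure at 37 C, 5% CO2, on cells seeded 16 h beforehand. ATP content read by ATPlite luminescence.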

A further test relates to CAOV3. Described as above. The note with it: Gynecologic cancer cell panel viability, ATPlite luminescence, 48 h; series mostly up to 57.5 µM. The procedure, abridged: as §2
The test system of a further test is CASKI. The description is as above. The note with it: Gynecologic cancer cell panel viability, ATPlite luminescence, 48 h; series mostly up to 57.5 µM. An outline of the steps:
as §2

For the next test, the system named is Es-2. The test is described as above. The note with it: Gynecologic cancer cell panel viability, ATPlite luminescence, 48 h; series mostly up to 57.5 µM. An outline of the steps:
as §2

Another test deals with Hek293T. Described as above. The note with it: Gynecologic cancer cell panel viability, ATPlite luminescence, 48 h, control line for the selectivity index; series mostly up to 57.5 µM. The procedure, abridged:
as §2

The next test deals with OV90. Described as above. The note with it: Gynecologic cancer cell panel viability, ATPlite luminescence, 48 h; series mostly up to 57.5 µM. The procedure, abridged:
as §2

The test system of another test is PA-1. The description is as above. The note with it: Gynecologic cancer cell panel viability, ATPlite luminescence, 48 h; series mostly up to 57.5 µM. The procedure, abridged:
as §2

The next test concerns Tov-21-G. The test is described as above. The note with it: Gynecologic cancer cell panel viability, ATPlite luminescence, 48 h; series mostly up to 57.5 µM. An outline of the steps:
as §2

Another test relates to Tov112D. The test is described as above. The note with it: Gynecologic cancer cell panel viability, ATPlite luminescence, 48 h; series mostly up to 57.5 µM. An outline of the steps: as §2
A further test concerns HaCat. The test can be described thus: Cytotoxic Profiling of Annotated Libraries Using Quantitative High-Throughput Screening (AID 1296008). Further: nearly all actives have a fitted effect of over 60% in size. On max response: on the % scale 0 is the no-effect control and ±100 the full control effect. The note with it: Five cell lines viability, CellTiter-Glo ATP luminescence, 48-72 h; max response: active compounds read low. The procedure, abridged: as §1
In another test the test system is JEG-3. The test can be described thus: Primary qHTS to identify gynecologic anti-cancer compounds using libraries of approved drugs and bioactive compounds (AID 1345084). Further: nearly all actives have a fitted effect of over 55% in size. Further: potency means the concentration at half of the fitted maximal effect. The note with it: Gynecologic cancer cell panel viability, ATPlite luminescence, 48 h; series mostly up to 57.5 µM. An outline of the steps:
as §2

Structures are written as SMILES. Values without a mark were called inactive. Inconclusive results are not listed. Calls of active or inactive are those of the source. The call rests on the fitted dose curve; in most records, active means well fitted curve in the direction sought with a large enough effect; inconclusive means small, poorly fitted or top-dose-only effect, or another doubt; inactive means no such curve, though single readings can be large; an effect the other way counts as inactive or inconclusive.

Chain of Glutathione peroxidase 1 (Homo sapiens) (P07203 whole entry, looked up): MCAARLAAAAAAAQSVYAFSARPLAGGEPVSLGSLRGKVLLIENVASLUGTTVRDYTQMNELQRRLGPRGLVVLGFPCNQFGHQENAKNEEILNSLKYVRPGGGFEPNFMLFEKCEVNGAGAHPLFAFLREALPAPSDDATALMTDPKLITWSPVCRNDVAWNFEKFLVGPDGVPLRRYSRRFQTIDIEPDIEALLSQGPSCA
Chain of Calcium and integrin-binding protein 1 (Homo sapiens) (Q99828 whole entry, looked up): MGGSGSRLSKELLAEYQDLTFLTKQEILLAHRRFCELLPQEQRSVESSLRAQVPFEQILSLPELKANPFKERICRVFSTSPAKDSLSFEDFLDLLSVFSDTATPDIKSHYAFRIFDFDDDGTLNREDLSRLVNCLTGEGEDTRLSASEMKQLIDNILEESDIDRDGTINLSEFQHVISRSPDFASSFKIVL
Chain of Phospholipid hydroperoxide glutathione peroxidase GPX4 (Homo sapiens) (P36969 whole entry, looked up): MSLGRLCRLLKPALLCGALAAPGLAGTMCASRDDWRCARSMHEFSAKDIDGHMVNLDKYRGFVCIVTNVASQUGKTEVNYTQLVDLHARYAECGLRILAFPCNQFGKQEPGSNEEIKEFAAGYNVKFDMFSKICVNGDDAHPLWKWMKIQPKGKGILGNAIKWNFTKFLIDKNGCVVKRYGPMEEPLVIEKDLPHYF

As for `COc1ccc(CCNCc2ccc(OC)c3ccccc23)cc1`, the Potency result in [1], in test [2], in test [3], in test [4], in test [6] and in [7] was “inactive” each time. Besides, the Potency entry (in [8]; in the test on C33A; with CAOV3; in the test on CASKI; with Es-2; with Hek293T) was “inactive” each time. Moreover, the Potency result in the test with OV90, in the test with PA-1, with Tov-21-G and in the test on Tov112D was “inactive” each time. The result in [5] was inactive. Moreover, the max response in the test with NIH3T3 was -21.8%.
Consider `C/C=C(\C)C(O)C(C)/C=C(C)/C=C/C/C(C)=C/Cc1nc(OC)c(OC)c(O[C@@H]2O[C@@H](C)[C@H](O)[C@@H](O)[C@H]2O)c1C` (some centres not stated), for which the Potency result (in test [1]; in test [2]; in [4]; in [6]; in test [7]; in the test on OV90) was “inactive” in each case. Moreover, the Potency result in the test with Tov112D is “inactive”. The molecule was classed as inactive (in [5]; in the test with HaCat). Moreover, the Potency with CASKI is 3.98 µM (active).
On to `C[C@H]1CCC[C@H](O)CCC/C=C/c2cc(O)cc(O)c2C(=O)O1`, for which the Potency entry in test [1], in test [2], in test [3], in [6], in test [7] and in [8] was “inactive” each time. The Potency result in the test on C33A, in the test on CAOV3, in the test with CASKI, in the test with Es-2, in the test with Hek293T and in the test with JEG-3 was “inactive” in each case. Besides, the Potency entry in the test on OV90, in the test with PA-1, in the test on Tov-21-G and with Tov112D was “inactive” throughout. Also, the result (in test [5]; in the test with NIH3T3) was inactive.
`COC1(C[S@@](=O)c2ccccc2)CCN(CCc2c[nH]c3ccc(F)cc23)CC1`: the Potency result in [1], in test [2], in test [3], in [4], in [6] and in test [7] was “inactive” in each case. Also, the Potency entry (in [8]; in the test with C33A; in the test on CAOV3; in the test with CASKI; in the test with Es-2; in the test on Hek293T) was “inactive” each time. The Potency entry in the test with JEG-3, with OV90, in the test on PA-1, in the test with Tov-21-G and in the test with Tov112D was “inactive” throughout. Further, the outcome in [5] was inactive. The max response in the test with HaCat is 3.53%; in the test with NIH3T3, 1.71%.
As for `CCCCOC(=O)c1ccnc2cc(C(OCCN3CCCCC3)c3ccccc3Cl)sc12` (configuration not stated), the Potency entry in test [1], in [2], in test [3], in test [4], in test [7] and in [8] was “inactive” throughout. The Potency entry in the test with C33A, in the test with CAOV3, with CASKI, with Es-2, in the test with Hek293T and in the test with JEG-3 was “inactive” each time. Besides, the Potency result with OV90, with PA-1, with Tov-21-G and in the test with Tov112D was “inactive” in each case. For the same molecule, the molecule was called inactive (in [5]; with HaCat). The max response with NIH3T3 is -3.89%.
`CN1CN(c2ccccc2)C2(CCN(CCCC(=O)c3ccc(F)cc3)CC2)C1=O`: the Potency entry in test [1], in test [2], in test [3], in [4], in test [6] and in test [7] was “inactive” in each case. Besides, the Potency entry (in test [8]; with CAOV3; with CASKI; with Es-2; in the test on Hek293T; in the test with JEG-3) was “inactive” in each case. Further, the Potency entry in the test on PA-1, in the test with Tov-21-G and in the test on Tov112D was “inactive” in each case. Also, in [5], the molecule was called inactive. In addition, the max response in the test on HaCat was 2.53%.
